HCV NS3h FP – blocks HCV NS3 helicase binding to DNA. NS3h Cy5-dT15 DNA binding, fluorescence polarization. inhibition, % at 100 µM. 16,000 tested, 1.6% active. AID 687043;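 active means inhibition above the average over every tested compound plus 3 SD, cut at about 40% in these data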
Cy5 interf NS3h – Cy5 fluorescence interference, HCV helicase counter-screen; AID 720488; Cy5-dT15 DNA with NS3h; actives lie on both sides; signal over control mean, under 1 quenches; 16,000 tested, 6% active; fluorescence interference ratio at 100 µM;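 active means compound fluorescence over control fluorescence at most 0.8, a quencher, or at least a set upper limit, an enhancer; inactive means ratio between 0.8 and the set upper limit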
Large screens that a line does not name were inactive. Only some compounds are listed: those with a hit (about 6.8% of all), similar ones and a draw of the others.

CC(C)=C1C2C=CC1C1C(=O)N(c3ccc(Br)cc3[N+](=O)[O-])C(=O)C21 (stereo not given)	none
COc1ccc(C2CC(C(F)(F)F)n3ncc(C(=O)Nc4ccccc4SC)c3N2)cc1 (stereo not given)	none
COc1ccc(C2NC(c3ccc(OC)cc3)C(c3ccccc3)C(=O)C2c2ccccc2)cc1 (stereo not given)	Cy5 interf NS3h 0.72
COCCNC(=O)c1cnn2c1NC(c1ccc(OC)c(OC)c1)CC2C(F)(F)F (stereo not given)	none
Cc1ccc(/C=C2/C=C(c3ccc(Br)cc3)OC2=O)o1	Cy5 interf NS3h 0.68
O=C(NN1C(=O)CSC1c1ccc(Br)cc1)c1ccccc1 (stereo not given)	none
COc1cc(/C=C2\NC(=S)NC2=O)ccc1Oc1ccc([N+](=O)[O-])cn1	none
C=CCc1ccccc1OCCOc1ccc(/C=C2/SC(=S)N(C)C2=O)cc1	none
O=C1c2cccc3cccc(c23)C(=O)N1CC1CCN(S(=O)(=O)c2cccc3cccnc23)CC1	none
Cc1cccc(CC2CC(=O)N(c3ccc(Cl)c(Cl)c3)C2=O)c1 (stereo not given)	none
O=C(/C=C/c1cccc(C(F)(F)F)c1)Nc1ccccc1[N+](=O)[O-]	none
COC(=O)CN1C(=O)/C(=C/c2cc(OC)ccc2OC)SC1=S	none
COc1ccc(CNC(=O)CSc2nc3ccccc3s2)cc1	none
CCOc1cccc2c1N(C(=O)Cc1ccc(F)cc1)C(C)(C)c1ssc(=S)c1-2	none
Cc1c(NC(=O)c2ccco2)cccc1[N+](=O)[O-]	none
C=CCN1C(=O)/C(=C\c2ccc(OCc3cccc4ccccc34)cc2)SC1=S	none
CCN(CC)c1ccc(C(=O)Nc2ccccc2C(F)(F)F)cc1	none
O=C(c1ccccc1)N1CCN(C(=O)c2cnn3c2NC(c2ccc(Br)cc2)CC3C(F)(F)F)CC1 (stereo not given)	none
O=C(c1nn2c(c1Br)NC(c1cccs1)CC2C(F)(F)F)N1CCOCC1 (stereo not given)	none
CS(=O)(=O)c1ccc2nc(NC(=O)c3ccccc3)sc2c1	none
COc1ccc(N2C(=O)/C(=C3/C(=O)N(Cc4ccccc4F)c4ccccc43)SC2=S)cc1	Cy5 interf NS3h 1.2
C=CCc1ccccc1OCCOc1cccc(/C=C2/SC(=S)N(C)C2=O)c1	Cy5 interf NS3h 1.24
Cc1ccc(C(=O)N/C(=C\c2cccc([N+](=O)[O-])c2)C(=O)Nc2ccc(C)cc2C)cc1	Cy5 interf NS3h 1.3
O=C(O)/C=C/C(=O)Nc1ccc(S(=O)(=O)N2CCCCCC2)cc1	Cy5 interf NS3h 0.78
COc1cccc(N2C(=O)C(=O)C(=C(O)c3ccccc3)C2c2ccc(Cl)cc2)c1 (stereo not given)	none
CC(C)(C)C1=NN(C(=O)c2ccc([N+](=O)[O-])cc2)C(O)(C(F)(F)F)C1 (stereo not given)	Cy5 interf NS3h 0.67
Cc1cccc(OCCNc2cc(Cl)ccc2[N+](=O)[O-])c1	none
O=C(Nc1cccnc1)c1cccc(Cl)c1Cl	Cy5 interf NS3h 0.72
O=C(Nc1cc(Cl)cc(Cl)c1)c1ccc2ccccc2c1	Cy5 interf NS3h 1.3
O=C(CSc1nc2ccccc2s1)c1ccc2ccccc2c1	Cy5 interf NS3h 0.74
O=C(Nc1c(C(=O)N2CCOCC2)cnn1-c1ccccc1)c1ccccc1	none
CCc1cc(=O)oc2cc(C)cc(OCC(=O)c3ccccc3)c12	Cy5 interf NS3h 1.3
O=[N+]([O-])c1ccc(N2CCN(S(=O)(=O)c3ccc(Cl)cc3)CC2)cc1N1CCOCC1	none
COc1ccc(-n2c(C)ccc2C)c(N)c1	none
O=C(O)CCCC(=O)Nc1ccccc1	none
COc1ccc(OC)c(N(CC(N)=O)S(C)(=O)=O)c1	none
O=[N+]([O-])c1cccc(N=Cc2ccc[nH]2)c1	Cy5 interf NS3h 0.68
Cc1ccc(-n2nnnc2C(=N)c2nnnn2-c2ccc(C)cc2)cc1	none
COc1ccc(S(=O)(=O)N(CC(=O)Nc2ccccc2C(F)(F)F)Cc2ccccc2)cc1OC	Cy5 interf NS3h 0.63
O=C(Nc1cccc(O)c1)/C(=C/c1cccc([N+](=O)[O-])c1)NC(=O)c1ccccc1	none
CN1C(=O)/C(=C\c2cccc(OCCOc3ccc(Br)cc3)c2)SC1=S	none
Cc1ccc(OCCOCCOc2ccc(/C=c3\sc4nc5ccccc5n4c3=O)cc2)cc1	Cy5 interf NS3h 1.3
COc1cc(NC(=O)c2cnn3c2NC(c2ccco2)CC3C(F)(F)F)c(OC)cc1Cl (stereo not given)	none
CCN(CC)c1ccc(NC(=O)c2cccc(Cl)c2Cl)cc1	none
CC1=NN(c2ccc(S(N)(=O)=O)cc2)C(=O)/C1=C\c1cccc(Br)c1	HCV NS3h FP 42
CC(=O)c1cccc(N2C(=O)C3C4C=CC(C4=C(C)C)C3C2=O)c1 (stereo not given)	none
CC1=NN(c2ccc(S(N)(=O)=O)cc2)C(=O)/C1=C\c1ccc(C(C)C)cc1	none
O=C(Nc1ccccc1-c1ccccc1)c1ccc([N+](=O)[O-])cc1	none
COc1ccc(C(=O)CSc2nc3ccc([N+](=O)[O-])cc3[nH]2)cc1	Cy5 interf NS3h 0.66
O=C(c1cccc(N2C(=O)C3C4C=CC(C4)C3C2=O)c1)c1cccc(N2C(=O)C3C4C=CC(C4)C3C2=O)c1 (stereo not given)	HCV NS3h FP 43
CC(C)(C)C(=O)/C=C(N)\C=C\c1ccccc1	Cy5 interf NS3h 0.64
CCOc1ccc(N2C(=O)NC(=O)/C(=C\c3ccc(OCC)c(Cl)c3)C2=O)cc1	none
CC(CNC(=O)c1cccs1)c1ccccc1 (stereo not given)	none
O=C1CC(CSc2nnc(-c3ccccc3)n2-c2ccccc2)=NN1	none
CC12CC3(C)CC(C)(C1)CC(C(=O)NCCO)(C2)C3	Cy5 interf NS3h 1.27
COc1cc(/C=C2/SC(=S)NC2=O)ccc1OS(=O)(=O)c1ccccc1[N+](=O)[O-]	Cy5 interf NS3h 1.3
C/C(=N/NS(=O)(=O)c1ccc(C)cc1)c1cccs1	none
CCCCOc1ccc2c(=O)c(Oc3ccccc3Br)coc2c1	none
O=C1NC(=S)S/C1=C/c1ccc(OCc2ccc(Cl)cc2)cc1	none
COc1ccc(CN2CCN(Cc3ccc(OC)c(Br)c3)CC2)c(OC)c1	none
O=C(NCc1ccccc1)c1nn2c(c1Br)NC(c1cccs1)CC2C(F)(F)F (stereo not given)	none
CCCCNC(=O)/C(=C/c1ccc(-c2cccc([N+](=O)[O-])c2)o1)NC(=O)c1ccc(OC)cc1	none
COc1ccc(C(=O)CSc2nc3ccccc3c(=O)[nH]2)cc1	none
C=CCOc1ccc(/C=C2/C(=O)NN(c3ccc(C)c(Cl)c3)C2=O)cc1OC	none
O=C1N=c2ccccc2=C1c1sc(Nc2ccc(O)cc2)nc1O	Cy5 interf NS3h 0.631
CC1=NN(C(=O)c2ccc([N+](=O)[O-])cc2)C(O)(c2ccc(Cl)cc2)C1 (stereo not given)	none
COC(=O)c1cc(C(=O)NCc2ccc(OC)cc2)cc([N+](=O)[O-])c1	none
Cc1ccccc1OCCn1cc(C=C2C(=O)NC(=S)NC2=O)c2ccccc21	none
COc1ccc(-c2nn3c(-c4ccc(OC)c(OC)c4)nnc3s2)cc1OC	Cy5 interf NS3h 1.3
COc1ccc(S(=O)(=O)N2CCN(C(=O)c3cccc(F)c3)CC2)cc1	none
O=C(NCCOc1ccc(F)cc1)c1ccccc1-c1ccccc1	Cy5 interf NS3h 0.69
O=C(Nc1c(F)cc(F)cc1Br)c1nc2nc(-c3ccccc3)cc(C(F)(F)F)n2n1	Cy5 interf NS3h 0.71
CC(C)c1ccc(N(CC(N)=O)S(=O)(=O)c2ccccc2)cc1	none
Cc1ccc(C(=O)N/C(=C\c2cccc([N+](=O)[O-])c2)C(=O)Nc2ccc(C)c(C)c2)cc1	Cy5 interf NS3h 1.2
O=[N+]([O-])c1ccc(N2CCOCC2)cc1NCCc1ccccc1	Cy5 interf NS3h 0.67
CCOC(=O)C1=C(O)/C(=C/c2ccc(O)cc2)SC1=Nc1cccc(Cl)c1	HCV NS3h FP 63
O=C(Cc1ccc(Cl)cc1)NCc1ccccn1	none
Cc1cc(/C=N\n2cnnc2)c(C)n1-c1ccc(F)cc1	none
CCOC(=O)c1c(C)oc2c(Br)cc(NS(=O)(=O)c3ccccc3)cc12	none
